Experimental data as given in PubChem BioAssay (NCATS).
Inconclusive results are not listed. Activity calls are given as the source filed them. Unless noted, calls come from the whole dose curve; as a rule, active = well fitted curve in the direction sought with a large enough effect; inconclusive = small, poorly fitted or top-dose-only effect, or another doubt; inactive = no such curve, though single readings can be large; an effect the other way counts as inactive or inconclusive.

Legend:
[1] = qHTS of Nrf2 Activators: LOPAC Validation (AID 624149)
In short: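 AREc32 cells carrying an ARE-driven firefly luciferase were grown overnight in OPTI-MEM with 5% FBS, then exposed to compounds for 24 hr at 37 deg C. Luciferase signal was read after 30 min with Steady-Glo at RT.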

[2] = HTS Assay for Allosteric Antagonists of the Human D2 Dopamine Receptor: Hit Validation in HTRF (AID 624455);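 note: stable D1 dopamine receptor cell line scored for blocking the D1 response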
In short: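 Hits were examined in an HTRF assay using cells stably expressing the D1 dopamine receptor, scoring inhibition of the D1-mediated response. The preceding primary screen tracked calcium flux after an EC80 dopamine addition in force-coupled, inducible Hek293 Trex D2 cells.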

[3] = target: Arylsulfatase A (Homo sapiens) (UniProt P15289); assay: qHTS screen for enhancers of Arylsulfatase A (ASA1): LOPAC Validation Assay (AID 720538)
In short: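 Enhancer assay in patient-derived MLD fibroblasts carrying ASA-I179S: 48 h compound exposure at 37 C, then 14 h room-temperature pNCS turnover (0.5 mM final) in lysis buffer. Read by fluorescence at 525/598 nm after NaOH stop.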

[4] = qHTS for compounds that reverse cellular toxicity of Amyloid beta (A-beta) peptide in yeast: LOPAC Validation Assay (AID 720559)
In short: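 Rescue of A-beta toxicity was scored as yeast growth by 600 nm absorbance after 48 hr at 30 C with compound. Normalization used DMSO (negative) and equimolar ferric chloride plus clioquinol (positive).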

[5] = qHTS for Activators of Parkin Expression: LOPAC Validation Assay (NLuc Reporter) (AID 720572)
In short: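 Neuronal cells with a Parkin promoter-driven FLuc/NLuc coincidence reporter were treated 24 h at 37 C in 7-point dose response (LOPAC). NLuc luminescence read after FLuc; signals normalized to DMSO and positive control (100%).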

[6] = qHTS for Activators of Parkin Expression: LOPAC Validation Assay (FLuc Reporter) (AID 720573)
In short: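 FLuc signal from Parkin-promoter coincidence reporter neuronal cells, normalized to DMSO and positive control (100%). Cells (1,500/well) pre-incubated 24 h, then exposed to LOPAC compounds in 7-point dose response for 24 h at 37 C, 5% CO2.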

[7] = target: T1, Hexokinase-4 (Homo sapiens) + Glucokinase regulatory protein (Homo sapiens) (UniProt P35557+Q14397); assay: qHTS assay for inhibitors of recombinant human GCK-GKRP interaction: ADP-Glo assay (AID 743206)
In short: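 GST-GCK and FLAG-GKRP (15 nM each in the dispensed mix, with 2 uM S6P) react with 0.4 mM ATP and 5 mM glucose (final) in Hepes pH 7.6 for 60 min at room temperature. ADP is measured by ADP-Glo luminescence.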

[8] = target: T1, Hexokinase-4 (Homo sapiens) + Glucokinase regulatory protein (Homo sapiens); assay: qHTS assay for inhibitors of recombinant human GCK-GKRP interaction: HTRF assay (AID 743207)
In short: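 After 60 min equilibration at room temperature with anti-FLAG XL665 and anti-GST antibodies, FRET ratio (665/615 nm, excitation 320 nm) was read. Proteins: GST-GCK and FLAG-GKRP, each 5 nM, plus 2 uM S6P, pH 7.1 buffer; GCK-free wells define minimum signal.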

[9] = Natriuretic polypeptide receptor (hNpr1) antagonism - Pilot counterscreen GloSensor control cell line (AID 1347045; calls by dose curve)
In short: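 HEK293 cells carrying the GloSensor cGMP sensor (GIP/pGS-40F) were loaded with 2% GloSensor reagent for 2 h, exposed to compounds for 30 min, and then stimulated with 50 uM sodium nitroprusside for 20 min at room temperature.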

[10] = target: Atrial natriuretic peptide receptor 1 (Homo sapiens) (UniProt P16066); assay: Natriuretic polypeptide receptor (hNpr1) antagonism - Pilot screen (AID 1347049; calls by dose curve;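 note: agonist-evoked cGMP luminescence read 20 min after hNppA addition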)
In short: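 HEK293 cells expressing hNpr1 and GloSensor cGMP luciferase, 1500/well, loaded with 2% GloSensor reagent 2 h, compound 30 min at room temperature; luminescence read before and 20 min after 0.1 nM hNppA stimulation.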

[11] = target: T2, Tyrosine-protein phosphatase non-receptor type substrate 1 (Homo sapiens) + Leukocyte surface antigen CD47 (Homo sapiens) (UniProt P78324+Q08722); assay: CD47-SIRPalpha protein protein interaction - LANCE assay qHTS validation (AID 1347057; active = well fitted curve in the direction sought with a large enough effect in the signal ratio, with a control signal flat, not every such curve was filed as active; the % refers to the signal ratio)
In short: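 First, His-tagged CD47 and Eu-labelled anti-His antibody met the compound for 30 min; next, site-specifically biotinylated SIRPalpha was added for 30 min; finally streptavidin-APC was added before reading the TR-FRET ratio.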

[12] = target: T2, Tyrosine-protein phosphatase non-receptor type substrate 1 (Homo sapiens) + Leukocyte surface antigen CD47 (Homo sapiens); assay: CD47-SIRPalpha protein protein interaction - HTRF assay qHTS validation (AID 1347058; active = well fitted curve in the direction sought with a large enough effect in the signal ratio, not every such curve was filed as active; the % refers to the signal ratio;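 note: recombinant soluble extracellular CD47 with His tag and biotinylated SIRPalpha domains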)
In short: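 TR-FRET read (Ch1/Ch2 ratio) of soluble extracellular CD47 and Avi-biotinylated SIRPalpha domains in PBS pH 7.4 with 0.05% IGEPAL; 7-point compound titration. Sequential 30 min room-temperature steps; non-biotinylated SIRPalpha as control inhibitor.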

[13] = target: T2, Tyrosine-protein phosphatase non-receptor type substrate 1 (Homo sapiens) + Leukocyte surface antigen CD47 (Homo sapiens); assay: CD47-SIRPalpha protein protein interaction - Alpha assay qHTS validation (AID 1347059);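 note: bead proximity luminescence from CD47 binding SIRPalpha after compound preincubation with SIRPalpha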
In short: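 Biotinylated Avi-tagged SIRPalpha (25 nM) preincubated 30 min with compound, then His-tagged CD47 (12.5 nM) added 30 min; AlphaScreen with Ni-NTA acceptor and streptavidin donor beads. PBS pH 7.4, 0.05% IGEPAL, room temperature; 7-point titrations.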

[14] = target: Parathyroid hormone/parathyroid hormone-related peptide receptor (Homo sapiens) (UniProt Q03431); assay: qHTS for PTHR1 Agonists: Optimization Screen against the NCGC LOPAC library (AID 1347079);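 note: GloSensor cAMP luminescence in HEK-293 GP2 cells expressing human PTHR1 with IBMX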
In short: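 Compounds were tested across a qHTS titration. PTHR1-expressing GP2 cells report cAMP rises via GloSensor luminescence after 1 hr compound exposure at 37C with IBMX present.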

[15] = target: N-terminal Xaa-Pro-Lys N-methyltransferase 1 (Homo sapiens) (UniProt Q9BV86); assay: qHTS Assay for Inhibitors of N-terminal methyltransferase 1 (NTMT1): LOPAC validation of the NTMT1 SAHH-coupled ThioGlo3 Assay (AID 1347143);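 note: SAH from peptide methylation measured as thiol fluorescence via SAHH coupling and ThioGlo3; potency is the fitted concentration of half-maximal effect; nearly all actives have a fitted effect of over 70% in size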
In short: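 Recombinant human NTMT1 (125nM) was pre-incubated 1 min at room temperature with compounds over a concentration range, then a mix of 100uM SAM, 10uM SAHH and 15uM ThioGlo3 (concentrations in added reagent) was added. ThioGlo3 fluorescence (ex 340/em 450nm) after 30 min was normalized to the initial reading.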

[16] = qHTS to identify inhibitors of the type 1 interferon - major histocompatibility complex class I in skeletal muscle: primary screen against the NCATS LOPAC collection (AID 1347405);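 note: lytic HiBiT luminescence reporting HLA-B protein level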
In short: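 Immortalized human C25cl48 myoblasts with HiBiT knocked into endogenous HLA-B*08:01 were stimulated with 4.0 ng/ml IFN-beta and given compounds in a 7-point, 1:4.3 titration from 46 uM final; after 24 hrs, lytic HiBiT luminescence was read.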

[17] = Validation qHTS assay for inhibitors of Activation Induced Cytidine Deaminase (AID): UDG Counterscreen signal (AID 1347427)
In short: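 Counterscreen read of UDG activity (2 U/mL, 4/3x) in the FRET deamination format with AID (1 uM, 4/3x), DJC20/DJC23 substrates (250 nM, 4x), 4 h at room temperature. NaOH stop, fluorescence at 560 ex/665 em.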

[18] = target: Single-stranded DNA cytosine deaminase (Homo sapiens) (UniProt Q9GZX7); assay: Validation qHTS assay for inhibitors of Activation Induced Cytidine Deaminase (AID): AID signal (AID 1347429)
In short: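 AID and UDG were combined and compounds added at final up to 114 uM, then DJC20/DJC23 FRET substrate was added for 4 hr at room temperature. NaOH was then added for 30 min before fluorescence was read at 540/590 nm.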

[19] = target: Calcium and integrin-binding protein 1 (Homo sapiens) (UniProt Q99828); assay: Validation qHTS for Identification of Calcium Integrin Binding protein 1 (CIB1) Competitor (AID 1508618)
In short: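 CIB1-GST (1 uM final) incubated 15 min at room temperature with compounds (up to 114 uM), then FITC-labelled alphaIIb peptide (100 nM) added. FP read (Ex 480/Em 540) after 15 min, pH 7.4 buffer containing 5 mM CaCl2.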

[20] = Primary qHTS for small molecule stabilizers of the endoplasmic reticulum resident proteome: Secreted ER Calcium Modulated Protein (SERCaMP) assay (AID 1508630)
In short: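 GLuc-SERCaMP-expressing SH-SY5Y cells, pretreated 16 h with compound, are challenged with thapsigargin to empty ER calcium stores; after 4 h, coelenterazine is added directly to the medium and luminescence is imaged.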

Papain (Carica papaya) = Papain (Carica papaya) (UniProt P00784); assay: Primary qHTS assay for inhibitors of the protease papain (AID 1645873);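 note: papain turnover of Z-FR-AMC read as the AMC fluorescence gain over 10 min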
[21] = target: Catechol O-methyltransferase (Homo sapiens) (UniProt P21964); assay: Confirmatory Screen for Target Class Profiling of Small Molecule Inhibitors of Methyltransferases (AID 1745852; calls by dose curve); details: MTase-Glo luminescence, SAH detection, recombinant enzyme; measured here: COMT max response; stronger effect = lower value
[22] = target: Guanidinoacetate N-methyltransferase (Homo sapiens) (UniProt Q14353); assay: as above; details: activity change, negative = inhibition: at 57.3 µM (top of the series) unless noted
[23] = target: Nicotinamide N-methyltransferase (Homo sapiens) (UniProt P40261); assay: as above; details: MTase-Glo luminescence, SAH detection, recombinant enzyme; measured here: NNMT max response; stronger effect = lower value
[24] = target: Phenylethanolamine N-methyltransferase (Homo sapiens) (UniProt P11086); assay: as above; details: MTase-Glo luminescence, SAH detection, recombinant enzyme; measured here: PNMT max response; stronger effect = lower value
[25] = target: Metallo-beta-lactamase type 2 (Klebsiella pneumoniae) (UniProt C7C422); assay: qHTS to identify inhibitors of the New Delhi Metallo-beta-lactamase (NDM): assay validation screen against the NCATS LOPAC Collection (AID 1794843)
In short: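 Absorbance at 485 nm from nitrocefin turnover (50 uM solution added), read at plateau, gives the read-out. Compounds in DMSO were incubated first with 2 nM final NDM-1 in pH 7.0 HEPES buffer containing 1 uM ZnSO4 and 0.01% Tween20.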

[26] = target: Glutathione peroxidase 1 (Homo sapiens) (UniProt P07203); assay: Primary qHTS Assay for Inhibitors of Recombinant Selenoprotein Glutathione Peroxidase 1 (GPX1) (AID 1845191); note: nearly all actives have a fitted effect of over 65% in size
In short: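 GR-coupled assay: compounds preincubated 30 min at room temperature with GPX1, then reaction started with CHP; final 10 nM GPX1, 1 mM GSH, 0.5 mM CHP, 0.5 mM NADPH, 100 nM GR, 0.01% BSA, pH 7.5 Tris buffer. NADPH fluorescence (340/450 nm) read at 0 and 15 min.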

[27] = target: Phospholipid hydroperoxide glutathione peroxidase GPX4 (Homo sapiens) (UniProt P36969); assay: Primary qHTS Assay for Inhibitors of Recombinant Selenoprotein Glutathione Peroxidase 4 (GPX4) (AID 1845192); details: outcome: dose series up to 50 µM unless noted; note: nearly all actives have a fitted effect of over 65% in size
In short: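 GR-coupled assay: recombinant GPX4 preincubated 30 min with compound at room temperature; final 200 nM GPX4, 1 mM GSH, 0.5 mM cumene hydroperoxide, 0.5 mM NADPH, 100 nM GR, 0.01% BSA, pH 7.5 Tris. NADPH fluorescence (340/450 nm) read at 0 and 15 min.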

T2 sequence (P78324 whole entry, looked up): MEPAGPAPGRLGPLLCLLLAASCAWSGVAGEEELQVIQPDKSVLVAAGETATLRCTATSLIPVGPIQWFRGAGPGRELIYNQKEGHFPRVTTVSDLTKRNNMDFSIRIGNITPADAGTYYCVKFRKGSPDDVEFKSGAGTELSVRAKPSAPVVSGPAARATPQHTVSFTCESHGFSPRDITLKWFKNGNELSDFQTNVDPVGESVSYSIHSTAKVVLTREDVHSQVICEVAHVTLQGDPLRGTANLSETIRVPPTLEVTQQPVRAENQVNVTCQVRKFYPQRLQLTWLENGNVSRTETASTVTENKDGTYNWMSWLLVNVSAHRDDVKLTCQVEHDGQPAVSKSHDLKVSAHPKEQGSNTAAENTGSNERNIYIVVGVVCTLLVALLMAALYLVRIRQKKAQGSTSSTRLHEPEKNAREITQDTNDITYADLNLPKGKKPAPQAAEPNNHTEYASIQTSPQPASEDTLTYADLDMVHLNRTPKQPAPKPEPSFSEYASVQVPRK
T2 sequence (Q08722 whole entry, looked up): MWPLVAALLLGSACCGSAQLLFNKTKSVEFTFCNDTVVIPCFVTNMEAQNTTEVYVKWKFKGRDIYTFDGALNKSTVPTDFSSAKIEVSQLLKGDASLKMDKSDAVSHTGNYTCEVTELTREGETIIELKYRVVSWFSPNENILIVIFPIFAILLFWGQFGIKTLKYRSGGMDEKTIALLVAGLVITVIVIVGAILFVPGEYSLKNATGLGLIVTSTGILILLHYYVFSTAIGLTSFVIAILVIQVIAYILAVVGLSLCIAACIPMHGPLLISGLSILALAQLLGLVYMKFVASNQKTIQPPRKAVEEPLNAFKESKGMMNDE
T1 sequence (P35557 whole entry, looked up): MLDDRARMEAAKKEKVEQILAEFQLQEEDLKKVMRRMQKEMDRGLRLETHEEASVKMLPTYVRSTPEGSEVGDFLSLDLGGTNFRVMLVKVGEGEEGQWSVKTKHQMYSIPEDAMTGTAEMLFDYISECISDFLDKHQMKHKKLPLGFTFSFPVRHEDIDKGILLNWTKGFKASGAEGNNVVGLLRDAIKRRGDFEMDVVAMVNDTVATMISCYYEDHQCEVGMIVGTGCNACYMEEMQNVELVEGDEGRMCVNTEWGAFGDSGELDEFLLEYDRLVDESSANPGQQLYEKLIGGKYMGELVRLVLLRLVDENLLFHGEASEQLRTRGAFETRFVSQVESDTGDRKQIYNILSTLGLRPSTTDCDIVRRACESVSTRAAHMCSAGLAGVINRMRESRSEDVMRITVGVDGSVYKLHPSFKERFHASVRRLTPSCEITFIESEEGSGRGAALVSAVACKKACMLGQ
T1 sequence (Q14397 whole entry, looked up): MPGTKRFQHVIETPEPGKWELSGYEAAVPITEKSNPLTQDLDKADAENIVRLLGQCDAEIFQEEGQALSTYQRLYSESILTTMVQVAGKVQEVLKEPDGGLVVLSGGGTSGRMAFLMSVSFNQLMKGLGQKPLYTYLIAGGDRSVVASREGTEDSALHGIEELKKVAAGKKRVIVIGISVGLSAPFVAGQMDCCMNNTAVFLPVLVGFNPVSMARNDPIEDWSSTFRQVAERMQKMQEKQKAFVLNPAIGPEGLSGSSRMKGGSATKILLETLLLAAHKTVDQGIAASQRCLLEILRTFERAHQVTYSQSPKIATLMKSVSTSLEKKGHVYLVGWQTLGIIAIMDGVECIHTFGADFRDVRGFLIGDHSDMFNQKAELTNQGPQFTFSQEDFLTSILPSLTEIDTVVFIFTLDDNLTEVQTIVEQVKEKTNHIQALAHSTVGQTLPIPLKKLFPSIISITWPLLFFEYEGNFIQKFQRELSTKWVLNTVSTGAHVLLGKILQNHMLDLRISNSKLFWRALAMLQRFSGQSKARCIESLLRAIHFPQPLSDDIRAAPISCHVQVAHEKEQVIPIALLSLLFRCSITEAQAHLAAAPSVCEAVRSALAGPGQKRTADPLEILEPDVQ
Sequence of Catechol O-methyltransferase (Homo sapiens) (P21964 whole entry, looked up): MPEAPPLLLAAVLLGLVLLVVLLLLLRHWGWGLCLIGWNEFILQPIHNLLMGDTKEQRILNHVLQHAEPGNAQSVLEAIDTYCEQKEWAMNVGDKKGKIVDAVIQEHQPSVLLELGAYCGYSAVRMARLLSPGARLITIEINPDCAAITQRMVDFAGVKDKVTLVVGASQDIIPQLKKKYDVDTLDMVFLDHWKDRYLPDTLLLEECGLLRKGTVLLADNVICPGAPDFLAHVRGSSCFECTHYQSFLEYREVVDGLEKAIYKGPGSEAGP
Sequence of Arylsulfatase A (Homo sapiens) (P15289 whole entry, looked up): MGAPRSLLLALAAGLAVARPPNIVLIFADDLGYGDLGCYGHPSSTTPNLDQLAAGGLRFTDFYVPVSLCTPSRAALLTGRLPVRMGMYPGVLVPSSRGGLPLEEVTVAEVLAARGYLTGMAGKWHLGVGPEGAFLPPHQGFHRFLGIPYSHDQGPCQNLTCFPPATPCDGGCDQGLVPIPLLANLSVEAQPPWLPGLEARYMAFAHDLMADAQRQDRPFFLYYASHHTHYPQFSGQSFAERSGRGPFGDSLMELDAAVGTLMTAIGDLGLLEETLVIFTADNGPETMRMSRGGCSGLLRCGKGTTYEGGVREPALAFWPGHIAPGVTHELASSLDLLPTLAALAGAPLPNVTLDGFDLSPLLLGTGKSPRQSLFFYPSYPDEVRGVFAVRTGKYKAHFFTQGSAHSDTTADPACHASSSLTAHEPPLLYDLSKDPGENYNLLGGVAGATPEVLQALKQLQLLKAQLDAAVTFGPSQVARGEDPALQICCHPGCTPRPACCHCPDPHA
Sequence of Parathyroid hormone/parathyroid hormone-related peptide receptor (Homo sapiens) (Q03431 whole entry, looked up): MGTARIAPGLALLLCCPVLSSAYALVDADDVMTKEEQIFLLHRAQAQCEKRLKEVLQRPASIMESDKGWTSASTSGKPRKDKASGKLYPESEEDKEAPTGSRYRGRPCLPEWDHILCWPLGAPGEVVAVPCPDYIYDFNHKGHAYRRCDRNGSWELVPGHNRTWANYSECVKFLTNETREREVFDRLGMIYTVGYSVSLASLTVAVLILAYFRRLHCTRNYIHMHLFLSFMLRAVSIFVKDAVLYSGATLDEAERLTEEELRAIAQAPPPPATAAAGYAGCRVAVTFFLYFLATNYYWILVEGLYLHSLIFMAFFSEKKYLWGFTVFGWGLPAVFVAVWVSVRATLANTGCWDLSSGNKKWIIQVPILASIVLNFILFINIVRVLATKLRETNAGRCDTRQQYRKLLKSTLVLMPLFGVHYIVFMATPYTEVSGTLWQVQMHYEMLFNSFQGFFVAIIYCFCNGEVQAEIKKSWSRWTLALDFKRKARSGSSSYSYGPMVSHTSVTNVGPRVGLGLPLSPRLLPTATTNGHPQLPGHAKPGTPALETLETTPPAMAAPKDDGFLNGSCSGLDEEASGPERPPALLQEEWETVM
Sequence of Phospholipid hydroperoxide glutathione peroxidase GPX4 (Homo sapiens) (P36969 whole entry, looked up): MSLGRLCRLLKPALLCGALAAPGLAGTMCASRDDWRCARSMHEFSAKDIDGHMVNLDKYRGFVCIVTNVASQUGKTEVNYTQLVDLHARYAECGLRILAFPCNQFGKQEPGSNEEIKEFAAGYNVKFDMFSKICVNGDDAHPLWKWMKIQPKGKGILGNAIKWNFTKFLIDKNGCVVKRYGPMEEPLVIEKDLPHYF
Sequence of Papain (Carica papaya) (P00784 whole entry, looked up): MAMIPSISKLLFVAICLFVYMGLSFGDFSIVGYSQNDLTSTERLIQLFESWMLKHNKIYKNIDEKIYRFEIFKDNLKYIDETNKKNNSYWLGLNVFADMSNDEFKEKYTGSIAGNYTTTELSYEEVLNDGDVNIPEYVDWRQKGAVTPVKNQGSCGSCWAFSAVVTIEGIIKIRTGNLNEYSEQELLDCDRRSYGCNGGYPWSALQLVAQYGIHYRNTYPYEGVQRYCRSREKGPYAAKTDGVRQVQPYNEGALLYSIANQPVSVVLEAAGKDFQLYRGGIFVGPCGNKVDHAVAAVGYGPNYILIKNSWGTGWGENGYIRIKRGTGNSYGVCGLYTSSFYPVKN
Sequence of Single-stranded DNA cytosine deaminase (Homo sapiens) (Q9GZX7 whole entry, looked up): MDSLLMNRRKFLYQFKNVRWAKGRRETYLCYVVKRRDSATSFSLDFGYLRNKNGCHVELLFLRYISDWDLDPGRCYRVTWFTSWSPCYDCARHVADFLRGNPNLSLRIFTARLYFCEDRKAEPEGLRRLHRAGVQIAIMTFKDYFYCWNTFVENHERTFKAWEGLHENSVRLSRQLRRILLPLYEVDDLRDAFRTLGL
Sequence of Metallo-beta-lactamase type 2 (Klebsiella pneumoniae) (C7C422 whole entry, looked up): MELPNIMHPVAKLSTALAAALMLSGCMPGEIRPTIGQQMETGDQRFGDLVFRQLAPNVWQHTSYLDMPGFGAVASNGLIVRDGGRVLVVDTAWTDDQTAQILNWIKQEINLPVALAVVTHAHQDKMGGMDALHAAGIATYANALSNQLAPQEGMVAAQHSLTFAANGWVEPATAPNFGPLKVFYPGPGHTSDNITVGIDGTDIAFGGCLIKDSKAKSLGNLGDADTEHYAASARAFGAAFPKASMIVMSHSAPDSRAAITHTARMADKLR
Sequence of Glutathione peroxidase 1 (Homo sapiens) (P07203 whole entry, looked up): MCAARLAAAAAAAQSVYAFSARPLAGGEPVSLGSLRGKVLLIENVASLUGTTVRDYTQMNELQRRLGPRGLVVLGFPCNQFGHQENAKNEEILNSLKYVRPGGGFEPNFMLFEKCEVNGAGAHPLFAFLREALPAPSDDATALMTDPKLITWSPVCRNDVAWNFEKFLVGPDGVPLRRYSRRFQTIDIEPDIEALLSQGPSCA
Sequence of Nicotinamide N-methyltransferase (Homo sapiens) (P40261 whole entry, looked up): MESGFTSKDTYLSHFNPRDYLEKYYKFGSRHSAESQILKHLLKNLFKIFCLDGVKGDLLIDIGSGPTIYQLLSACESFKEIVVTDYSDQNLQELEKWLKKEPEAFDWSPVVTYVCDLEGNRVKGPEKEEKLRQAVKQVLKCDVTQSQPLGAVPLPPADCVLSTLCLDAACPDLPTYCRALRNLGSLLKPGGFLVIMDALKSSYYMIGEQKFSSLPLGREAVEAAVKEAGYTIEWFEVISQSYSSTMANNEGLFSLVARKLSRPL

CN1C2CCCC1CC(NC(=O)c1nn(C)c3ccccc13)C2 (stereo not drawn)
1.32%: activity [21]
active: Potency [15] 56.2 µM
0.961%: activity [23]
4.07%: activity [24]
5.2%: activity change, negative = inhibition [22]
inactive: outcome [1] | outcome [2] | Potency [3] | outcome [4] | outcome [5] | Potency [6] | outcome [7] | outcome [8] | Potency [9] | Potency [10] | outcome [11] | outcome [12] | Potency [13] | outcome [14] | Potency [16] | outcome [17] | Potency [18] | outcome [19] | Potency [20] | Potency (Papain (Carica papaya)) | Potency [25] | Potency [26] | Potency [27]
